Consider 40 molecules from PubChem BioAssay (NCI).

This is part of a sample that, as a whole, favours compounds with a hit. Of some 83,000 tested, about 20% had one in any assay.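 How to read the values: 0–100, growth inhibition (40 = 60% inhibited); 0, no net growth; -100 to 0, cell death (-40 = 40% of starting cells died; -100 = all dead).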 Active and inactive are the calls of the source. The calls were made as follows: active = growth percent below 10; inactive = the rest.

The assay deals with HL-60(TB) leukemia. Nature of the assay: NCI-60 one-dose screen, 48 h (100 = growth as untreated, 0 = no growth, -100 = all killed). The note with it: 10 µM unless noted.
On to `COc1c(NC[C@H]2OC(O)[C@H](O)[C@@H](O)[C@@H]2O)c(=O)c1=O` (stereo not given in full), for which the growth was 114% (inactive).
Next, `CCN1CCN(c2cc(C)c3cc(NC(=O)c4ccc(OC)c(OC)c4)ccc3n2)CC1`: 1.42% (active); `CCCCn1c(=O)c(-c2cc(-c3ccc(Cl)cc3)nc(-c3ccc(Cl)cc3)c2)cc2cc(Cl)ccc21`: 100% (inactive); `O=C(NNC(=O)c1ccc([N+](=O)[O-])cc1)c1ccc([N+](=O)[O-])cc1`: 88.3% (inactive).
Next, `Cc1nc2ccccc2c(/C=C/c2ccc(Cl)cc2)c1C(=O)/C=C/c1ccc(C(F)(F)F)cc1`: -37% (active).
Next, `N#Cc1ccc(OC(=O)Nc2ccc(Cl)c(Cl)c2)cc1`: 64.2% (inactive); `CC(=O)Nc1ccc(S(=O)(=O)N/N=C(\C)c2ccc(C)cc2C)cc1`: 86.4% (inactive).
With `COc1cnc2c(c1)C(=O)c1c-2n(CCCN2CCC(O)CC2)c(=O)c2cc(F)ccc12`, the growth was -8.3% (active).
Regarding `CCCCCCCCCCCCCCCCCCOc1ccccc1CCCOP(=O)(O)OCC[N+](C)(C)C`, the growth is 21.9% (inactive).
Next, `C=C(C)[C@@H]1CC[C@]2(CN)CC[C@]3(C)[C@H](CC[C@@H]4[C@@](C)(CCCN)[C@H](C(=C)C)CC[C@]43C)[C@@H]12`: 53.3% (inactive).
As to `CC1(C)CC[C@]2(C(=O)O)CC[C@]3(C)C(=CC[C@@H]4[C@@]5(C)C[C@@H](Cc6cn([C@@H]7O[C@H](CO)[C@@H](O)[C@H](O)[C@H]7O)nn6)[C@H](O)C(C)(C)[C@@H]5CC[C@]43C)[C@@H]2C1`, the growth is 93.4% (inactive).
Next, `COc1ccc(NC(=O)Nc2ccc(-c3ccc(OC)c(OC)c3)nc2C)cc1`: 85.7% (inactive); `Cc1ccc(O)c(C(=O)O)c1`: 99.5% (inactive).
Next, `Oc1c(C(Nc2ccccc2Br)c2ccccc2)ccc2cccnc12` (stereo not given): -17.8% (active); `N#CSc1cc(S(N)(=O)=O)ccc1N`: 81.2% (inactive); `COc1ccc2c(c1)CC/C(=C\c1ccc(OCC(=O)Nc3nc4ccccc4s3)cc1)C2=O`: 87.6% (inactive).
Turning to `Cc1cscc(C)c1=S`, the growth is 111% (inactive).
Next, `C=CC(=O)N[C@@H](/C=C/C(=O)OCC)Cc1ccc(-c2cc(Cl)cc(Cl)c2)cc1`: -27.4% (active); `NCCNc1nc2ccccc2c2c(=O)c3cc(F)ccc3sc12`: 62.8% (inactive); `COc1ccc(-c2[nH]c3ccccc3c2C=C(C#N)C#N)cc1`: -48.9% (active).
Next, `CCCCCCCCCCCCCCCCCC1=NCCN1CS(=O)(=O)O`: 24.2% (inactive).
Next, `c1csc(-c2[nH]nc3c2CCc2ccccc2-3)c1`: 132% (inactive).
As to `O=C1/C=C/[C@@H](O)[C@@H]2C[C@@H](O)C[C@H]2/C=C/CCC[C@H](C(F)(F)F)O1`, the growth is -32.7% (active).
Next, `CC(C)Sc1nc(NNC(N)=S)c(C#N)c(-c2ccc(F)cc2)n1`: 94.9% (inactive).
`N=C1c2nc3n(c2C(=O)c2nc4n(c21)CCCCC4)CCCCC3`: the growth is 103% (inactive).
Turning to `COc1ccc2c(c1)/C(=C1\S/C(=N/c3nnc(C)s3)NC1=O)C(=O)N2Cc1ccc(Cl)cc1`, the growth was 53.8% (inactive).
Next, `COc1cc(/C=C/C(=O)/C=C(/C=C/c2ccc(OC(C)=O)c(OC)c2)OB(F)F)ccc1OC(C)=O`: 4.04% (active); `CC(=O)Nc1nc2c(c(N)c1C#N)C(c1cccc(Cl)c1)C1=C(CCCC1=O)N2c1sc2c(c1C#N)CCCC2` (stereo not given): 5.89% (active); `CCN(CC)CC#CCOC(=O)[C@]1(C)CCC[C@@]2(C)[C@H]1CC(C=O)=C1C=C(C(C)C)CC[C@@H]12`: 51.6% (inactive).
Next, `NS(=O)(=O)c1ccc(-n2nc(-c3ccc(Cl)cc3)ccc2=O)cc1`: 83.7% (inactive); `Nc1nonc1-n1nncc1-c1cccnc1`: 134% (inactive); `Cc1ccc(C[P+](c2ccccc2)(c2ccccc2)c2ccccc2)cc1`: -63.4% (active).
Next, `CS(=O)CCCCCN=C=S` (stereo not given): -33.9% (active).
On to `N#Cc1cc2[nH]c3ccc(OC(F)(F)F)cc3c2oc1=O`, for which the growth was 99.8% (inactive).
Next, `Cc1ccc(C(=O)Nc2nc3c(s2)CN(Cc2ccccc2)CC3)cn1`: 92.6% (inactive).
Next, `CC(=O)OC[C@H]1OC(Sc2sc(C(=O)c3ccc(Br)cc3)c(N)c2-c2nc3ccccc3s2)[C@H](OC(C)=O)[C@@H](OC(C)=O)[C@@H]1OC(C)=O` (stereo not given in full): 113% (inactive); `COc1ccc(/C=N/NC(=O)c2cccc3cc[nH]c23)cc1O`: 10.1% (inactive); `FC(F)(F)c1cc(Nc2ccc3c(OCCCN4CCOCC4)cccc3n2)ccc1Cl`: 63.3% (inactive).
Next, `Ic1ccc(SSc2ccc(I)cc2)cc1`: 80.4% (inactive); `COc1cc(-c2nc(Nc3nc4ccccc4s3)[nH]c(=O)c2C#N)cc(OC)c1O`: 98% (inactive).
